A selection: hits, their analogues and other compounds. The true share with any hit is near 3.1%.
IL-2 act: activates IL-2 in a cell-based reporter assay | IL-2 activation reporter assay, cell-based qHTS; stimulated with anti-CD3/CD4/CD28 beads; in transgenic mouse T cells | activation, % (series mostly up to about 46 µM) | actives 0.065% (n = 360,000); in the data active = activation above about 50%; inconclusive = mostly about 30% to 49%
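Using fluorescent plate cytometry, EGFP and DsRed are detected in transgenic mouse T cells stimulated 18 h at 37 degrees C with antibody-coated beads after 60 min compound pretreatment.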
BRCA1 expr act: increases BRCA1 expression; MCF7-BRCA1-FFLuc reporter, luminescence, 48 h; response scale: scaled: vehicle 0%, 10 µM genistein 100%; Potency, µM (top dose mostly 46.1 µM), usual class: activators; actives 1.1% (n = 380,000); AID 624202; note: nearly all actives have a fitted effect of over 80% in size
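Luminescence from a BRCA1-driven firefly luciferase in MCF7 cells was the read-out, taken 15 min after substrate addition following 48 h compound exposure at 37 °C. Data were normalized to a 10 microM genistein control and DMSO vehicle.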
ELG1 repair inh: inhibitors of ELG1-dependent DNA repair in HEK293T cells; HEK293T ELG1-luciferase reporter, luminescence, 16 h; DNA damage induced by 5-fluorouridine; Potency, µM (doses to about 46.1 µM), most hits filed as inhibitors; actives 2.3% (n = 330,000); note: nearly all actives have a fitted effect of over 55% in size
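Cells (2,000 per well) received 5-fluorouridine plus test compound or DMSO and were incubated 16 hr at 37 °C, 5% CO2. Luciferase activity was read by luminescence 30 min after ONE-Glo addition; signal suppression marked inhibition of damage-induced ELG1 function.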
Nrf2 ARE act: activators of Nrf2 (ARE) signaling; AID 624171; Potency, µM (highest dose often 46.1 µM), hits mostly activators; AREc32 ARE-luciferase reporter (MCF7-derived line), luminescence, 24 h; actives 0.31% (n = 410,000); note: nearly all actives have a fitted effect of over 65% in size
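Reporter line AREc32 (ARE-Fluc), seeded overnight in OPTI-MEM with 5% FBS; compound pin-transferred, 24 hr at 37 deg C, 5% CO2; luminescent read-out.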
Numbers stand for hits; i = inactive; ? = inconclusive; nt = no result given; [ ] = remark or other dose. Unless noted, calls come from the whole dose curve; as a rule, active = well fitted curve in the direction sought with a large enough effect; inconclusive = small, poorly fitted or top-dose-only effect, or another doubt; inactive = no such curve, though single readings can be large; an effect the other way counts as inactive or inconclusive.

SMILES	IL-2 act	BRCA1 expr act	ELG1 repair inh	Nrf2 ARE act
COc1ccc(C(=O)N(Cc2ccco2)Cc2cc3cc(C)ccc3[nH]c2=O)cc1OC	i	i	nt	i
Cc1cc(C)n2c(Nc3cccc(C(F)(F)F)c3)c(-c3ccsc3)nc2n1	nt	nt	nt	i
CC1(C)CC(=O)c2cc(N=C/C(C(=O)c3ccccc3)=C(\O)c3ccccc3)c(=O)oc2C1	i	i	?	11µM
COc1ccc(N2CCN(C(=O)CSc3nc(-c4ccccc4)no3)CC2)cc1	nt	nt	nt	i
Clc1ccc(SCc2cn3ccccc3n2)cc1	i	5.6µM	?	i
COC(=O)c1ccc(NC(=O)CSc2ccc(-c3sc(-c4ccccc4)nc3C)nn2)cc1	nt	nt	nt	i
COc1cc(F)c(C2=CC(=O)C[C@H](c3ccc4c(c3)OCO4)C2)cc1F	i	i	16.4µM	i
COc1ccc2nc(NC(=O)c3nc(S(=O)(=O)Cc4ccccc4F)ncc3Cl)sc2c1	nt	nt	nt	10µM
Cc1cc(C)n(-c2ccc(C(=O)Nc3ccc(C)c(S(=O)(=O)N(C)C)c3)cc2)n1	i	i	18µM	i
CC(C)(C)c1ccc(-c2nnc(NC(=O)c3ccccc3)s2)cc1	i	3.16µM	?	i
CCCC1CCc2c(sc(NC(=O)c3cccs3)c2C(N)=O)C1 (configuration not stated)	i	11µM	?	i
O=C(NCC1CC1)NC(=O)c1c(F)cccc1Cl	i	i	?	i
Cc1nc(Nc2ccc(S(=O)(=O)N3CCCCC3C)cc2)c2nnn(Cc3ccccc3)c2n1 (configuration not stated)	i	i	7.31µM	i
CCN(C[C@H]1N[C@@](Cc2ccccc2)(C(=O)OC)[C@H]2C(=O)N(C)C(=O)[C@@H]12)S(=O)(=O)c1ccc(OC(F)(F)F)cc1	i	i	20.6µM	i
CC(C)(C)NC(=O)C(c1cc2ccccc2o1)n1c(-c2ccc(-c3ccccc3)cc2)nc2ccccc21 (configuration not stated)	i	nt	nt	nt
CCOC(=O)N1CCN(CCC(=O)Nc2cccc(F)c2)CC1	nt	nt	nt	i
CC1CCc2c(sc(NC(=O)c3cc(-c4ccc(F)cc4)on3)c2C(N)=O)C1 (configuration not stated)	nt	nt	nt	i
O=C(Nc1ccc(F)c(F)c1)c1cc(S(=O)(=O)N2CCN(c3ccccn3)CC2)ccc1F	i	i	16µM	i
Cc1ccc(Cn2cc(CCC(=O)NC3CCCCC3)c3ccccc32)cc1	nt	nt	nt	i
CCCNC(=O)c1cn(CC)c2cc(N3CCN(C(=O)c4ccco4)CC3)c(F)cc2c1=O	i	i	13µM	i
O=C(OCCN1C(=O)c2cccc3c(N4CCOCC4)ccc(c23)C1=O)c1ccc(Cl)cc1Cl	i	i	?	i
CC(C)N1C(=O)/C(=C\c2nc3ccccc3c(=O)n2-c2ccccc2)c2ccccc21	i	i	13µM	i
C/C(=N\O)C(C)(C)Nc1cccc(Br)c1	i	i	12µM	i
Cc1ccc2c(=O)c(C(=O)c3ccc(F)cc3)cn(CC(=O)NCc3ccccc3Cl)c2n1	nt	nt	nt	i
COC(=O)c1ccc(COc2ccc(C)cc2[N+](=O)[O-])o1	i	5.6µM	?	i
SMILES	IL-2 act	BRCA1 expr act	ELG1 repair inh	Nrf2 ARE act
O=C1OCC(CO)(CO)N=C1NNc1ccccc1[N+](=O)[O-]	i	i	7.3µM	i
COc1ccc2nc(NC(=O)CCn3cccc3)sc2c1	i	i	i	i
Cc1ccc(NC(=O)C2CCCN(c3ncnc4c3nc3n4CCCCC3)C2)cc1Cl (configuration not stated)	i	i	i	i
O=C(NNC(=O)c1ccccc1OCc1ccc(F)cc1)c1ccccc1O	i	i	2.31µM	i
CCOc1cc(N2CCOCC2)c(OCC)cc1NC(=O)COC(=O)c1ccccc1C	i	i	?	i
CC/C(=N/Nc1cccc(C)c1)c1cnnc(SC)n1	190	i	i	i
NC(=O)c1ccsc1NC(=O)c1cccs1	i	i	nt	?
CCCCNC(=O)C1(C)CCN1C(=O)c1csnn1 (configuration not stated)	i	i	nt	i
Cc1ccc(CSc2nnc(-c3ccc4c(c3)OCO4)o2)cc1	i	?	?	i
O=C(Nc1ccccn1)C1CCN(c2ncnc3c2nc2n3CCCCC2)CC1	i	i	2.6µM	i
Cc1ccc(Nc2c(-c3ccc(N4CCOCC4)cc3)nc3ncccn23)c(C)c1	i	i	12µM	i
c1ccc2c(CSc3nnc(-c4ccncc4)o3)cccc2c1	i	i	i	i
O=S(=O)(c1ccc(NC(=S)NC23CC4CC(CC(C4)C2)C3)cc1)N1CCCCC1	i	i	nt	i
O=C(NCCc1csc(-c2ccc(F)cc2)n1)c1cccs1	nt	nt	nt	i
CCC(C(=O)Nc1cc(C(F)(F)F)ccc1Cl)n1nc(C)c2sc3ccccc3c2c1=O (configuration not stated)	nt	nt	nt	i
Cc1nc(S(=O)(=O)N2CCN(c3cccc(Cl)c3)CC2)cn1C	nt	i	nt	i
CC(C)C(=O)NC(c1ccc(N(C)C)cc1)c1ccc2cccnc2c1O (configuration not stated)	nt	i	nt	nt
CSCCOC(=O)C1=C(C)NC(=O)NC1c1ccc2c(c1)OCO2 (configuration not stated)	i	i	i	i
CC(C)C(NC(=O)C1CCCCC1)C(=O)Nc1ccncc1 (configuration not stated)	i	i	i	i
CCOc1ccc(NC(=O)CN(C)C(=O)c2cc(-c3ccc(OC)cc3)nc3ccccc23)cc1OCC	i	i	9.2µM	i
CSCC[C@H](NC(=O)[C@@H]1Cc2ccccc2CN1)C(=O)Nc1ccc2c(c1)OCCO2	i	11µM	?	i
Cc1ccc(Nc2nnc(-c3ccc4c(c3)OCO4)o2)c(C)c1	i	10µM	?	i
COC(=O)C[C@H]1CC[C@@H](NC(=O)Nc2c(C)noc2C)[C@@H](CO)O1	i	nt	nt	nt
Oc1c(N=NC(=S)Nc2ccccc2F)c2ccccc2n1Cc1ccc(F)cc1	i	i	5.2µM	i
O=C(Nc1ncccc1O)c1ccc(S(=O)(=O)Nc2ccccc2)cc1	i	i	?	11µM
SMILES	IL-2 act	BRCA1 expr act	ELG1 repair inh	Nrf2 ARE act
COc1ccc(N2C(=O)/C(=C\c3ccco3)N=C2SCC(=O)N(C(C)C)C(C)C)cc1Cl	i	i	13µM	i
O=c1cc(-c2ccccc2F)oc2ccccc12	i	13µM	?	?
Cc1cc[n+](-c2ccccc2)c2ccccc12	i	i	10µM	i
CCc1nnc(NC(=O)c2nc(SCc3ccc(F)cc3)ncc2Cl)s1	nt	nt	nt	i
CCOc1ccc(-n2c(C)cc(/C=C3/C(=N)N4C(=NC3=O)SN=C4S(C)(=O)=O)c2C)cc1	i	i	i	i
Cc1nc(SCC(=O)N2CCOCC2)c2c3c(sc2n1)CCC3	i	i	20.6µM	i
Cc1nn(-c2cccc(C(F)(F)F)c2)c(=O)c2ccccc12	i	i	i	3.5µM
